{"source": "PubChem BioAssay (NCI)", "note": "About 83,000 compounds went through this panel and 20% of them were active in at least one assay; those are over-represented in the sample as a whole.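 Note: values are percent growth. 100 is the growth of untreated cells, values between 100 and 0 indicate rising inhibition; between -100 and 0 indicates cell death.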 A number with no mark means an inactive call. Activity calls are given as the source filed them. How the source made its calls: active means growth percent below 10; inactive means the rest.", "data": [{"test_system": "RPMI-8226 leukemia", "experiment": "NCI-60 one-dose screen, 48 h (100 = growth as untreated, 0 = no growth, -100 = all killed)", "conditions": "10 µM unless noted", "values": [{"smiles": "COC(=O)c1cc2cc(-c3ccc(OC)cc3)cnc2[nH]1", "growth": "-5.41% (active)"}, {"smiles": "Cc1ccc(S(=O)(=O)n2cc(C(=O)C(=O)N3CCOCC3)c3ccccc32)cc1", "growth": "59.6%"}, {"smiles": "COc1ccc(-c2nc(/C=N/Nc3cc(C)nc4ccc(Cl)cc34)c(C)o2)cc1", "growth": "-50.8% (active)"}, {"smiles": "O=C1c2ccccc2-c2ccccc2C1(Cl)Cl", "growth": "-10.8% (active)"}, {"smiles": "COc1ccc(-c2cn(-c3cccc(C(=O)/C=C/c4cc(OC)c(OC)c(OC)c4)c3)c(=O)[nH]2)cc1OC", "growth": "6.95% (active)"}, {"smiles": "CCCCCCCCCCCCNC(=O)[C@H]1CSC(c2ccsc2)N1", "note": "(some centres undefined)", "growth": "34.3%"}, {"smiles": "COc1cc(C2NN=C3c4ccccc4CCC32)cc(OC)c1OC", "note": "(centres undefined)", "growth": "5.35% (active)"}, {"smiles": "O=C(N/N=C/C=C\\c1ccccc1)C(=O)N/N=C/C=C/c1ccccc1", "growth": "102%"}, {"smiles": "CN1CCN(Cc2ccc(NC(=O)c3cncc(C#Cc4cnc(N)c5ccncc45)c3)cc2C(F)(F)F)CC1", "growth": "18.5%"}, {"smiles": "N=C(N)c1ccc(-c2ccc(-c3ccc4ccccc4c3)s2)cc1", "growth": "60.7%"}, {"smiles": "COc1cc(/C=C/C(=O)c2cccc(-n3cc(-c4cc(OC)c(OC)c(OC)c4)[nH]c3=O)c2)cc(OC)c1OC", "growth": "-46.4% (active)"}, {"smiles": "N=C(N)c1ccc(-c2ccc(-c3ccc(-c4cccs4)s3)s2)cc1", "growth": "61%"}, {"smiles": "COc1ccc(-c2ccc(-c3ccc(C(=N)N)s3)s2)cc1Cl", "growth": "-39.7% (active)"}, {"smiles": "O=c1[nH]c2ccc(Br)cc2c2c1C(c1ccc(Cl)cc1)c1c(ncn3nc(-c4ccco4)nc13)O2", "note": "(centres undefined)", "growth": "58.4%"}, {"smiles": "N=C(N)c1ccc(-c2cc(Cl)cc(Cl)c2)cn1", "growth": "82.8%"}, {"smiles": "Cc1nc2ncccc2nc1Nc1ccc(S(=O)(=O)Nc2cncs2)cc1", "growth": "88.4%"}, {"smiles": "Cc1cc(N/N=C/c2nc(-c3ccccc3)oc2C)c2cc(Cl)ccc2n1", "growth": "-39.4% (active)"}, {"smiles": "Cc1nc2ncccc2nc1Nc1ccc(S(=O)(=O)Nc2ccccn2)cc1", "growth": "84.5%"}, {"smiles": "NC(=S)N/N=C1\\CCCC(C(F)(F)F)C1", "note": "(centres undefined)", "growth": "71.1%"}, {"smiles": "Oc1ccc2cc(Br)ccc2c1-c1c(O)ccc2cc(Br)ccc12", "growth": "64.9%"}, {"smiles": "CCC(=O)Oc1ccc(/C(=C(/C)Cc2cccc(OC)c2)c2ccc(OCCN(C)C)cc2)cc1", "growth": "70.7%"}, {"smiles": "COC1=C(OC)C(=O)C(CCCCCCCCCC[P+](c2ccccc2)(c2ccccc2)c2ccccc2)=C(C)C1=O", "growth": "-62.5% (active)"}, {"smiles": "O=C(CN1CCN(c2cc3c(cc2F)c(=O)c(C(=O)N/N=C/c2ccccc2O)cn3C2CC2)CC1)N/N=C\\c1ccccc1O", "growth": "25.4%"}, {"smiles": "COc1ccc(-c2ccc(-c3ccc(C(=N)N)cn3)s2)cc1OC", "growth": "89%"}]}]}
